From PubChem BioAssay (NCI)
This is part of a sample that, as a whole, favours compounds with a hit. Of some 83,000 tested, about 20% had one in any assay.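 Step 1: grow cells in 96-well plates. Step 2: add test compound at a single concentration. Step 3: incubate 48 h. Step 4: record percent growth.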 Unmarked numbers belong to inactive results. Activity calls are given as the source filed them. The calls were made as follows: active = growth percent below 10; inactive = the rest.

How the values were obtained:
Experiment in all cases: NCI-60 one-dose screen, 48 h (100 = growth as untreated, 0 = no growth, -100 = all killed)
Settings in all cases: 10 µM unless noted
[1] = test system: NCI-H23 lung
[2] = test system: NCI-H226 lung
[3] = test system: NCI-H322M lung
[4] = test system: HOP-62 NSCLC
[5] = test system: NCI-H460 lung
[6] = test system: HOP-92 NSCLC
[7] = test system: NCI-H522 lung
[8] = test system: A549/ATCC NSCLC
[9] = test system: 786-0 renal
[10] = test system: COLO 205 colon

Row | Compound | growth [1] | growth [2] | growth [3] | growth [4] | growth [5] | growth [6] | growth [7] | growth [8] | growth [9] | growth [10]
1 | CN(C)CC(C)(C)C(=O)/C=C/c1ccccc1 | -28.8% [25 µM] (active) | -17.9% [25 µM] (active) | -16.3% [25 µM] (active) | 12.3% [25 µM] | -27% [25 µM] (active) | -32.3% [25 µM] (active) | -81.1% [25 µM] (active) | 0.382% [25 µM] (active) | -46.6% [25 µM] (active) | -87% [25 µM] (active)
2 | CCOC(=O)n1cc(-c2nonc2-c2cn(C(=O)OCC)c3ccc(Br)cc23)c2ccccc21 | 67.9% | 79.4% | 70% | 72.3% | 81.6% | 63.2% | 70.6% | 74.4% | 90.6% | 84.2%
3 | CSc1nc2ccccc2cc1/C=C1/C=C(c2ccccc2)NC1=O | 87.4% | 92.9% | 93% | 79.1% | 84.7% | 70.2% | 74.6% | 81.9% | 93.2% | 93.8%
4 | Cc1ccc(/C=C2\COc3ccc(O)cc3C2=O)cc1 | 94.7% | 97.3% | 99.6% | 103% | 100% | 97.4% | 4.44% (active) | 89.7% | 86.7% | 94.3%
5 | O=C1C(Cl)=C(NCCCCCCNC2=C(Cl)C(=O)c3ccccc3C2=O)C(=O)c2ccccc21 | 61.8% | 102% | 92.2% | 112% | 94.8% | 86.2% | 90.7% | 102% | 114% | 86.2%
6 | C#CCNC(=O)[C@H](CC)[C@H]1CC[C@H](C)[C@H]([C@@H](C)[C@H](O)[C@H](C)C(=O)[C@H](CC)C2O[C@]3(C=CC(=O)[C@]4(CC[C@@](C)([C@H]5CC[C@](O)(CC)[C@H](C)O5)O4)O3)[C@H](C)C[C@@H]2C)O1 (stereo not given in full) | 42.4% | 57.7% | 53.8% | 61.8% | 35.5% | 13.2% | 32.3% | 44% | 70.5% | 10.8%
7 | COc1ccc(C2CC(c3ccc(Nc4nc(Nc5ccccc5)nc(Nc5ccccc5)n4)cc3)=NN2C(C)=O)cc1 (stereo not given) | 97.4% | 98.1% | 107% | 95.2% | 116% | 78% | 88.7% | 88.1% | 88.5% | 111%
8 | CC/C(=C(/c1ccc(Cl)cc1)c1ccc(OCCN2CCCCC2)cc1)c1ccc(OC)cc1 | 50.8% | 81.3% | 81% | 86.8% | 32% | 57% | 65.1% | 56.1% | 52% | 40.4%
9 | O=C(O)CCCN1C(=O)/C(=C/c2cn(-c3ccccc3)nc2-c2ccc([N+](=O)[O-])cc2)SC1=S | 74.6% | 64.8% | 44.1% | 49.6% | 25.7% | 111% | 83.7% | 40.5% | 64.5% | 103%
10 | COC(=O)c1c2c(c(C)[n+]([O-])c1C)C(=O)C(NCc1cccc(OC)c1)=CC2=O | 25.4% | 83.2% | 22.6% | 53.2% | 14.6% | 54.5% | 10.8% | 12.9% | 54.3% | -63.4% (active)
11 | N#Cc1nc(-c2ccccc2)oc1S(=O)(=O)N1CCN(c2ccccc2)CC1 | 74.9% | 87.2% | 95.6% | 104% | 97.8% | 116% | 58.6% | 99.9% | 99.8% | 122%
12 | CC1CN(S(=O)(=O)c2oc(-c3ccc(Cl)cc3)nc2C#N)CC(C)O1 (stereo not given) | 77.8% | 87.4% | 97.9% | 101% | 103% | 76.3% | -16.2% (active) | 100% | 79% | 2.95% (active)
13 | CS(=O)(=O)Nc1cncc(-c2ccc3ncnc(Nc4cncc(Cl)c4)c3c2)c1 | 80% | 80.8% | 71.7% | 73.4% | 103% | 31.5% | 50.2% | 81.7% | 82.3% | 93.8%
14 | COc1ccc(C2=Nc3c(N)nc(N)nc3NC(c3cccc(Nc4ccnc5cc(C(F)(F)F)ccc45)c3)C2)cc1 (stereo not given) | 85.8% | 97.2% | 99.6% | 67.8% | 59.3% | 57.3% | 44.9% | 63.1% | 73% | 57.7%
15 | O=C(Cn1cc(CSc2nc3ccccc3o2)nn1)Nc1ccc(F)cc1F | 96% | 86.2% | 104% | 114% | 117% | 114% | 111% | 113% | 119% | 127%
16 | N#CSCC1CC(O)(c2ccccc2)CC(c2ccc(F)cc2)O1 (stereo not given) | 20.5% | -7.79% (active) | 50.9% | -36.8% (active) | -28.9% (active) | 29.6% | -57% (active) | 27.8% | 0.242% (active) | 16.6%
17 | COC(CC(F)F)c1cn(S(=O)(=O)c2ccc(C)cc2)c2ccccc12 (stereo not given) | 52% | 75.9% | 27.8% | 34.1% | 11.6% | 40.8% | 42.7% | 33.9% | 35.3% | 3.62% (active)
18 | Cn1ccc(=O)c(C(=O)Nc2nsc3ccc([N+](=O)[O-])cc23)c1 | 91.3% | 76.7% | 45.2% | 96.4% | 48.2% | 41.2% | 53.3% | 74.9% | 56.2% | 76.9%
19 | COc1cc(-c2nc3sccn3c2-c2ccnc(NCCNS(=O)(=O)c3ccccc3)n2)ccc1F | 67.6% | 41.2% | 67.7% | 73.2% | 60.4% | 47.8% | 36.2% | 45.5% | 61.4% | 40.4%
20 | CCOC(=O)C1=C(N)Oc2c(sc3c(F)cccc23)C1c1ccc(O)cc1 (stereo not given) | 30.8% | 55.2% | 67.5% | 55.4% | 30.4% | 34.6% | 26.9% | 40.5% | 59.6% | 79.5%
21 | N#Cc1c(-c2ccccc2)cc(-c2ccc(Nc3nc(Nc4ccc(Cl)cc4)nc(Nc4ccc(Cl)cc4)n3)cc2)nc1N | 39.2% | -23.4% (active) | 87% | 99% | 48.2% | -72.5% (active) | 80.7% | 28.8% | 46.7% | -25.3% (active)
22 | Cc1c[n+](Cc2ccc3ccccc3c2)cn1Cc1ccc2ccccc2c1 | 27.7% | 31.8% | 65.7% | 33.2% | 21.9% | -20.9% (active) | -17.9% (active) | 60.5% | 41% | -78.7% (active)
23 | C=C1C(=O)O[C@H]2[C@H]1CC/C(COC(=O)/C=C\C(=O)NCc1ccc(Cn3c(=O)sn(CCI)c3=O)cc1)=C\CC[C@@]1(C)O[C@@H]21 | 84.1% | 83% | 86.6% | 130% | 91.9% | 46% | -84% (active) | 98.1% | 37.4% | -32.8% (active)
24 | Cc1cc(=O)oc2cc(OCc3nn4c(Nc5nc6ccccc6s5)c(-c5ccccc5)nc4s3)ccc12 | 83.3% | 92.2% | 90.7% | 90.2% | 83.8% | 77.1% | 76.6% | 94.4% | 103% | 104%
25 | Cc1ccc(-c2nc(N3CCCNCC3)c3oc(-c4ccccc4)nc3n2)cc1 | 9.93% (active) | 93.1% | -70.4% (active) | -55.3% (active) | -67.9% (active) | -27.1% (active) | -74.6% (active) | -87.8% (active) | -89.8% (active) | -80.9% (active)
